High-throughput results as filed in PubChem.
In the library only some 1.3% were active in any assay of this set; here they are far more common.
RXFP1 ag = agonists of human relaxin receptor RXFP1. 0.3% of 370,000 active. Potency, µM (top dose mostly 57.5 µM), hits mostly activators. HEK293T-RXFP1 cAMP TR-FRET, 30 min; response scale: percent of porcine relaxin response, buffer zero; active means well fitted activation curve with a large enough effect; inconclusive means small, poorly fitted or top-dose-only effect; further: nearly all actives have a fitted effect of over 60% in size
Target sequence (Q9HBX9 whole entry, looked up): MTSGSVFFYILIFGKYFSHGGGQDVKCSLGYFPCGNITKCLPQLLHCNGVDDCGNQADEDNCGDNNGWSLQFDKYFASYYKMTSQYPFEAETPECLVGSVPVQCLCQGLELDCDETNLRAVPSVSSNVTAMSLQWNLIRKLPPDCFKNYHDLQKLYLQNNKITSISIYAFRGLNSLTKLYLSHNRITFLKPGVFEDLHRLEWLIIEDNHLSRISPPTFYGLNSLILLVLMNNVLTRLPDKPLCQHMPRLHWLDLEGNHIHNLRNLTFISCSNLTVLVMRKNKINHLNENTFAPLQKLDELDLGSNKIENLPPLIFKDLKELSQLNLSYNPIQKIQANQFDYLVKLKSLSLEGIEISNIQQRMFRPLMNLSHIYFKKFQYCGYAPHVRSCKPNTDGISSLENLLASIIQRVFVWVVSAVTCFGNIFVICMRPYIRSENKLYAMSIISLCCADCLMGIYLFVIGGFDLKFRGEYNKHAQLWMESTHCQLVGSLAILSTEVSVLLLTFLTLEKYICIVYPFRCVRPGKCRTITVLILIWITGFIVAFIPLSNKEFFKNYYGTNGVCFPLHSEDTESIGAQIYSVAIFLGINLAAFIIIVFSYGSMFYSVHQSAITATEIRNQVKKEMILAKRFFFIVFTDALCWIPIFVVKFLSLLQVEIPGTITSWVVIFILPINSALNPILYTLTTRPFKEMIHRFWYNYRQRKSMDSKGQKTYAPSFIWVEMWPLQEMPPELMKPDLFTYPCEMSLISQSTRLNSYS
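HEK293 cells stably expressing RXFP1, treated 30 min at 37C with compounds plus PDE4 inhibitor Ro 20174; cAMP measured by HTRF TR-FRET. Normalized to buffer and 29 nM porcine relaxin; EC50 by Hill fit.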
pAkt inh = blocks phosphorylation of Akt | Neuro2A IGF-stimulated pAkt S473 HTRF, 20 min; hits give low values | AID 651550 | 0.32% of 360,000 active | activity change, % for hits at 50 µM; in the data active means activity change below about -80%; inconclusive means mostly about -51% to -80%
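Neuro2A cells in DMEM with 0.5% FBS, overnight at 37 deg C, given compound at single 50 µM final, then IGF (6 nM final) for 20 min at 37 deg C. Lysed; phospho-Akt Ser473 by HTRF after 24 h, 665/615 ratio.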
RXFP1 antagonist = RXFP1 (human) relaxin receptor antagonism. activity change, negative = inhibition, % at 57.5 µM. HEK293-RXFP1, relaxin-stimulated cAMP HTRF, 30 min; hits give low values. 0.59% of 350,000 active. AID 1259400;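 active means activity change of -60% or lower, but not beyond a set lower limit; inconclusive means change between -60% and -40%, or beyond the set limit; inactive means change above -40%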
gsp antagonist = gsp mutant antagonism | gsp-mutant cells, cAMP HTRF, 30 min | Potency, µM (series often up to 76.9 µM), usual class: inhibitors | 0.4% of 340,000 active | AID 624288; calls by dose curve; cell line not stated here;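 further: intracellular cAMP measured with PDE inhibitor Ro 20-1724 present during compound exposure; nearly all actives have a fitted effect of over 65% in size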
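Cells, 2000/well, grown 16–24 h in DMEM 10% FBS with 0.5 mg/ml G418, then compounds plus […] (300 uM addition stock), 30 min at 37C. cAMP read by HTRF (cAMP-d2 and anti-cAMP antibody-K in lysis buffer) after 30 min RT.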
gsp ag = gsp mutant agonism; gsp mutant cells, cAMP HTRF, 30 min; Potency, µM (doses to about 76.9 µM), usual class: activators; 0.13% of 340,000 active; active means well fitted activation curve with a large enough effect; inconclusive means small, poorly fitted or top-dose-only effect, or another doubt; inactive means no such curve, though single readings can be large or run the other way; cell line not stated here;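 further: phosphodiesterase inhibitor Ro 20-1724 added with compounds to block cAMP breakdown; nearly all actives have a fitted effect of over 60% in size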
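Cells stably selected in G418 were plated at 2000/well, grown 16-24 hr, then given compounds in DMSO with the PDE inhibitor […] (300 uM solution added) for 30 min at 37C; cAMP was read by HTRF.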
A number is an active result; - = inactive; ? = inconclusive; . = no result given; [ ] = dose if it differs, or a comment.

SMILES	RXFP1 ag	pAkt inh	RXFP1 antagonist	gsp antagonist	gsp ag
COc1ccc2nc(SCc3ncc(C)c(OC)c3C)[nH]c2c1	.	.	-	.	.
O=C(CSc1nc2ccccc2c(=O)[nH]1)N1CCN(S(=O)(=O)c2ccccc2)CC1	-	-84.2%	-	-	-
CC1=C(C(=O)OCC2CCCO2)C(c2ccccc2Cl)NC(=O)N1 (stereo not given)	-	-98.7%	-	-	-
Cc1ccc(C(=O)NC(=S)Nc2nc(-c3cccc([N+](=O)[O-])c3)cs2)c(Cl)c1	-	-	-89	-	-[15.4 µM]
CC(=O)c1ccc(C(=O)N(CCCN(C)C)c2nc3c(C)c(C)ccc3s2)cc1	-	.	.	.	.
Clc1cccc(Cl)c1/C=C/c1nc2ccccc2[nH]1	-	-	-	28.2µM	-
CC(C)COC(=S)Nc1ccccc1	-	-108.2%	-	-	?
Cc1ccc(-c2ccc(=O)n(CCC(=O)NCCc3ccccc3)n2)cc1	-	.	.	.	.
O=C(Nc1cccc(Br)c1)c1ccc2nc(N3C(=O)CCC3=O)sc2c1	-	-	-	35µM	-
Cc1ccc(CNC(=O)C2CCN(c3nn4cc(-c5ccc(F)cc5)nc4s3)CC2)cc1	-	.	-	.	.
CNC(=O)c1c(I)c(NC(=O)CCCCC(=O)Nc2c(I)c(C(=O)O)c(I)c(C(=O)NC)c2I)c(I)c(C(=O)O)c1I	.	.	-	.	.
O=C(Nc1nc2cc3c(cc2s1)OCCO3)C1CCCCC1	-	-	-68.1	-	?
CCn1c(SCC(=O)c2[nH]c(C)c(C(C)=O)c2C)nnc1-c1ccccc1	-	-	-	20µM	-
CCOP1(=O)OCC2OC(n3cnc4c(N)ncnc43)C(O)C2O1 (stereo not given)	10µM	-	-	-	-[15.4 µM]
O=C1NC(=S)N/C1=C\c1ccccc1OCc1ccc(C(=O)O)cc1	-	-	-	-	-[15.4 µM]
O=C(Nc1ccon1)c1ccc(S(=O)(=O)N2CCCCCC2)cc1	-	-116%	-	-	-
COC(=O)c1cccc(Oc2nc3c(c(=O)n(C)c(=O)n3C)n2Cc2ccc(C)cc2)c1	.	-	-	-	7.9µM
CN1CCN(C(=O)C(C(=O)c2ccc(F)cc2)n2ccccc2=O)CC1 (stereo not given)	-	-99%	-	-	-
COc1ccc(C2=Nc3ccccc3N(CC(=O)Nc3cccc(C(C)=O)c3)C(=O)C2)cc1	-	.	-	.	.
CC1=Nn2c(nnc2-c2ccco2)SC1	-	-102%	-	-	-
Cc1cc(C)n(-c2nc(Nc3ccccc3C(F)(F)F)nc(-n3nc(C)cc3C)n2)n1	-	-	?	28µM	-
O=C(O)c1cccc(Cn2c(Cl)c(/C=N/NC(=O)c3ccccc3Cl)sc2=O)c1	-	-	.	-	-
CCSc1nnc(NC(=O)c2ccc(Br)s2)s1	-	-81%	-	-	-
O=C(c1cc2ccccc2oc1=O)N(Cc1ccccc1)Cc1ccc2c(c1)OCO2	-	-124%	-	-	?
O=C(Nc1nc(-c2cccnc2)cs1)c1cccc([N+](=O)[O-])c1	-	-	-	-	-[15.4 µM]
SMILES	RXFP1 ag	pAkt inh	RXFP1 antagonist	gsp antagonist	gsp ag
CCOC(=O)N1CCN(CC(=O)Nc2ccc([N+](=O)[O-])cc2C(=O)Nc2ccccc2F)CC1	-	-	-	28µM	-
CCCCNC(=O)CNC(=O)c1cccs1	-	.	-	-	-
COc1ccc(OC)c(CCNC(=O)Cn2ccc3cc(S(=O)(=O)N4CCCCC4)ccc32)c1	-	.	-	.	.
Cc1cccc(-c2nc(CSCC(=O)N3CCN(c4ccccn4)CC3)c(C)o2)c1	-	-	-	31.6µM	-
CC(=O)Nc1ccc(NC(=O)CSc2ccc3nnc(-c4ccccn4)n3n2)cc1	8.9µM	-	-	-	?
CCCc1ccc(S(=O)(=O)N2CCC(c3nnc(-c4cccc(C)c4)o3)CC2)cc1	-	.	-	.	.
COc1ccc(N2CCN(c3ccc(-c4nc(-c5ccccc5)no4)cc3[N+](=O)[O-])CC2)cc1	-	.	.	.	.
Cc1ccc(C(=O)c2cn(Cc3cccc(C)c3)c3nc(C)ccc3c2=O)cc1	-	.	.	.	.
Cc1ccsc1CN(C(=O)c1oc2cc(Br)ccc2c1C)C1CCS(=O)(=O)C1 (stereo not given)	-	.	-	.	.
Cc1cc(N2CCCCC2)nc2ccc(NC(=O)c3cccc(F)c3)cc12	-	.	?	.	.
CC(=O)c1sc(C(C)(C)C)cc1NC(=O)CCC(=O)O	?	-	-	-	8.91µM
Cc1ccc(C)c(OCC(O)CN2CCC(Cc3ccccc3)CC2)c1 (stereo not given)	-	.	-69.6	-	-
CCN(CC)C(=O)CSc1nc(-c2ccc(C)cc2)nc2c1Cc1c(CO)cnc(C)c1O2	-	.	-	.	.
O=C(NCc1ccccn1)C1CC(c2ccc(Cl)c(Cl)c2)=NO1 (stereo not given)	-	-	-	?	-
Cn1c(SCCC#N)nnc1-c1ccccc1F	-	-	-	-	-[15.4 µM]
Cc1cccc(-c2nnc(C3CCN(S(=O)(=O)c4cccc(Cl)c4)CC3)o2)c1	-	.	-	.	.
COc1ccc(C(=O)NCC(=O)n2nc(C)cc2C)cc1OC	-	-	-	-	10µM
CC1CN(Cc2c(O)ccc3c2oc(=O)c2ccccc23)CC(C)O1 (stereo not given)	-	-	-	-	28µM
CCCCn1cnc2sc(-c3ccccc3)cc2c1=O	-	-	-	-	-
COC(=O)c1c(NC(=O)C(C)(C)C)sc2c1CCN(Cc1ccccc1)C2	-	-	-68.4	-	-
COc1ccccc1N1CCN(C(=O)CCCCCn2c(=S)[nH]c3cc4c(cc3c2=O)OCO4)CC1	.	-	-78	.	-
O=C(c1cc(-c2ccc(Br)cc2)n[nH]1)N1CCN(S(=O)(=O)c2ccc(Br)s2)CC1	-	.	-	.	.
Cc1ccccc1CS(=O)(=O)Cc1ccc(C(=O)NCc2ccccn2)o1	-	-	-	-	-
Cc1nnc(-c2ccc(Oc3ccc(Br)cc3)c([N+](=O)[O-])c2)o1	-	-	-	50.1µM	-
Cc1ccc(C)c(N2CCN(C(=O)CCS(=O)(=O)c3ccc4c(c3)NC(=O)CO4)CC2)c1	-	-	-	50µM	-
Cc1cc(C)c(Nc2cc(S(=O)(=O)O)c(N)c3c2C(=O)c2ccccc2C3=O)c(C)c1	-	-	-	28µM	-
